Results on 9 compounds are retold here after PubChem BioAssay (NCI).

What all share (test): NCI-60 one-dose screen, 48 h (100 = growth as untreated, 0 = no growth, -100 = all killed)
One experiment relates to HT29 colon. The following applies: 10 µM unless noted.
The next experiment concerns SNB-75 CNS. The following applies: 10 µM unless noted.
The test system of another experiment is SNB-19 CNS. The following applies: 10 µM unless noted.
A further experiment relates to U251 CNS. The following applies: 10 µM unless noted.
The subject of a further experiment is PC-3 prostate. The conditions noted are these: 10 µM unless noted.
In another experiment the test system is UACC-62 melanoma. The conditions noted are these: 10 µM unless noted.
In another experiment the test system is LOX IMVI melanoma. The following applies: 10 µM unless noted.
Another experiment has as its system SK-MEL-28 melanoma. The conditions noted are these: 10 µM.
A further experiment concerns SK-MEL-2 melanoma. The following applies: 10 µM unless noted.
The subject of another experiment is EKVX NSCLC. The following applies: 10 µM unless noted.
The subject of a further experiment is SN12C renal. The following applies: 10 µM unless noted.
A further experiment concerns UO-31 renal. The following applies: 10 µM unless noted.
Another experiment concerns TK-10 renal. The conditions noted are these: 10 µM unless noted.
In a further experiment the test system is ACHN renal. The following applies: 10 µM unless noted.
The next experiment has as its system CAKI-1 renal. The following applies: 10 µM unless noted.
The subject of the next experiment is A498 renal. The following applies: 10 µM unless noted.
The next experiment has as its system MOLT-4 leukemia. The conditions noted are these: 10 µM unless noted.
For another experiment, the system named is CCRF-CEM leukemia. The conditions noted are these: 10 µM unless noted.
In the next experiment the test system is SR leukemia. The conditions noted are these: 10 µM unless noted.

SMILES strings stand for the structures. The panel holds about 83,000 compounds, 20% with a hit somewhere; the sample as a whole holds those more often.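 48-hour exposure, single concentration, 96-well plates; percent growth endpoint where 0 means no net growth. Active: below 10.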 A number with no mark means an inactive call. Calls of active or inactive are those of the source.

On to `O=c1oc2ccc(I)cc2c(=O)n1-c1ccc(I)cc1F`, for which the growth is 28.3% in the experiment with HT29 colon; -22.6% (active) in the experiment on SNB-75 CNS; 21.2% in the experiment with SNB-19 CNS; 1.81% (active) in the experiment with U251 CNS; 3.97% (active) in the experiment with PC-3 prostate; -28.6% (active) with UACC-62 melanoma. Besides, the growth with LOX IMVI melanoma was 4.98% (active); in the experiment with SK-MEL-28 melanoma it was -4.19% (active); in the experiment with SK-MEL-2 melanoma, -29.7% (active); in the experiment on EKVX NSCLC, 9.77% (active); with SN12C renal, 4.52% (active); with UO-31 renal, 8.63% (active). Also, the growth was 11.3% with TK-10 renal; 4.07% (active) with ACHN renal; -20.2% (active) with CAKI-1 renal; -73.3% (active) with A498 renal; -35.6% (active) with MOLT-4 leukemia.
`CC/C=C\C[C@H](O)C/C=C1/C(=O)C=C[C@@H]1C/C=C\CCCC(=O)OCCS(=O)(=O)c1ccccc1`: the growth is 45.1% in the experiment with HT29 colon; 111% in the experiment on SNB-75 CNS; 56.2% with SNB-19 CNS; 16.3% with U251 CNS; 63.4% with PC-3 prostate; 16.1% in the experiment with UACC-62 melanoma. Moreover, the growth with LOX IMVI melanoma was -34.1% (active); in the experiment on SK-MEL-28 melanoma it was 73.9%; in the experiment on SK-MEL-2 melanoma, 72%; with EKVX NSCLC it was 104%; with SN12C renal, 37.3%; in the experiment on UO-31 renal, 70.4%. For the same compound, the growth was 104% with TK-10 renal; 86.3% in the experiment with ACHN renal; 65.4% in the experiment on CAKI-1 renal; 115% in the experiment on A498 renal; 5.02% (active) in the experiment on CCRF-CEM leukemia; 8.02% (active) in the experiment with MOLT-4 leukemia. For the same compound, the growth in the experiment with SR leukemia is 8.55% (active).
Regarding `O=C1c2ccccc2C(=O)c2c1ccc1[nH]c(CCl)nc21`, the growth in the experiment with HT29 colon is 5.78% (active); in the experiment on SNB-75 CNS, 33.4%; in the experiment on SNB-19 CNS, 47.8%; in the experiment with U251 CNS it was 9.78% (active); in the experiment with PC-3 prostate, 39.3%; with UACC-62 melanoma, 39.5%. In addition, the growth was -36.9% (active) in the experiment on LOX IMVI melanoma; 57.6% with SK-MEL-28 melanoma; 27.4% in the experiment with SK-MEL-2 melanoma; 72.5% in the experiment on EKVX NSCLC; -1.77% (active) in the experiment with SN12C renal; 22.7% in the experiment on UO-31 renal. Further, the growth in the experiment on TK-10 renal is 30.9%; with ACHN renal, 10.7%; in the experiment with CAKI-1 renal it was 7.26% (active); in the experiment on A498 renal, 16.3%; in the experiment with CCRF-CEM leukemia it was -12.5% (active); with MOLT-4 leukemia, -2.42% (active).
As for `COc1ccc(-c2nocc2-c2cccs2)cc1`, the growth in the experiment on HT29 colon was 114%; in the experiment with SNB-75 CNS it was 89.4%; in the experiment on SNB-19 CNS, 102%; with U251 CNS it was 110%; in the experiment with PC-3 prostate, 101%; with UACC-62 melanoma, 93.3%. Besides, the growth with LOX IMVI melanoma was 108%; in the experiment on SK-MEL-28 melanoma, 103%; with SK-MEL-2 melanoma, 103%; in the experiment on EKVX NSCLC it was 91.6%; in the experiment with SN12C renal it was 103%; in the experiment on UO-31 renal, 88.2%. Also, the growth is 104% in the experiment with TK-10 renal; 103% in the experiment with ACHN renal; 89.8% with CAKI-1 renal; 107% in the experiment on A498 renal; 105% in the experiment on CCRF-CEM leukemia; 108% in the experiment with MOLT-4 leukemia. For the same compound, in the experiment on SR leukemia, the growth was 128%.
With `O=C(CCc1nnc2sc(Cc3ccccc3Cl)nn12)c1nc2ncccc2[nH]1`, the growth in the experiment on HT29 colon is 104%; in the experiment with SNB-75 CNS it was 67.7%; in the experiment with SNB-19 CNS, 93.3%; with U251 CNS it was 104%; in the experiment on PC-3 prostate, 85.6%; with UACC-62 melanoma, 83.2%. Besides, the growth is 88% with LOX IMVI melanoma; 96.2% with SK-MEL-28 melanoma; 97.9% in the experiment with SK-MEL-2 melanoma; 94.6% with EKVX NSCLC; 87.3% in the experiment on SN12C renal; 63.5% in the experiment with UO-31 renal. Moreover, the growth with TK-10 renal was 128%; in the experiment with ACHN renal it was 94.9%; with CAKI-1 renal, 74.4%; with A498 renal, 87.5%; with CCRF-CEM leukemia, 103%; with MOLT-4 leukemia it was 86.2%.
As to `COc1cc(/C=C2\CCC/C(=C\c3cc(CN4CCCCC4)c(O)c(OC)c3)C2=O)cc(CN2CCCCC2)c1O`, the growth in the experiment on HT29 colon was 13.3%; in the experiment on SNB-75 CNS it was 89.8%; in the experiment on SNB-19 CNS it was 80.7%; in the experiment with U251 CNS, 70.1%; in the experiment on PC-3 prostate it was 82.7%; with UACC-62 melanoma, 91.5%. Also, the growth in the experiment on LOX IMVI melanoma is 66.9%; in the experiment on SK-MEL-28 melanoma it was 93.6%; with SK-MEL-2 melanoma it was 101%; in the experiment with EKVX NSCLC, 87.3%; with SN12C renal, 72.5%; in the experiment with UO-31 renal it was 58.3%. Also, the growth was 115% in the experiment with TK-10 renal; 83.8% with ACHN renal; 106% in the experiment on CAKI-1 renal; 90.9% in the experiment on A498 renal; 45.7% with CCRF-CEM leukemia; 49.8% with MOLT-4 leukemia. Besides, in the experiment on SR leukemia, the growth was 6.77% (active).
In the case of `O=C(CCc1nnc2sc(COc3ccccc3)nn12)c1nc2ncccc2[nH]1`, the growth in the experiment on HT29 colon was 106%; in the experiment with SNB-75 CNS, 79.8%; with SNB-19 CNS, 100%; in the experiment with U251 CNS, 101%; in the experiment on PC-3 prostate it was 96.5%; with UACC-62 melanoma, 91.8%. Also, the growth was 91.8% with LOX IMVI melanoma; 107% in the experiment with SK-MEL-28 melanoma; 102% in the experiment on SK-MEL-2 melanoma; 102% with EKVX NSCLC; 96.3% with SN12C renal; 69% in the experiment on UO-31 renal. Moreover, the growth in the experiment with TK-10 renal was 124%; in the experiment on ACHN renal, 107%; in the experiment with CAKI-1 renal, 84.4%; in the experiment with A498 renal, 66.8%; in the experiment with CCRF-CEM leukemia, 118%; with MOLT-4 leukemia it was 113%.
Take `Cc1ccc2[nH]c(=O)cc(-n3nncc3Cn3c4ccccc4c4ccccc43)c2c1`: the growth was 113% in the experiment on HT29 colon; 81.2% in the experiment on SNB-75 CNS; 97.1% in the experiment with SNB-19 CNS; 99.2% in the experiment with U251 CNS; 92.8% in the experiment with PC-3 prostate; 94.9% in the experiment with UACC-62 melanoma. Also, the growth in the experiment with LOX IMVI melanoma was 98.2%; in the experiment with SK-MEL-28 melanoma, 108%; in the experiment with SK-MEL-2 melanoma, 103%; in the experiment with EKVX NSCLC, 98.2%; with SN12C renal it was 101%; in the experiment with UO-31 renal it was 73.7%. The growth with TK-10 renal is 118%; in the experiment on ACHN renal it was 90%; with CAKI-1 renal, 85%; in the experiment on A498 renal, 80%; in the experiment with CCRF-CEM leukemia, 99.5%; in the experiment with MOLT-4 leukemia, 101%. The growth in the experiment on SR leukemia was 103%.
Turning to `COc1c2ccoc2c(/C=C/C=O)c2oc(-c3ccccc3)cc(=O)c12`, the growth with HT29 colon was 87.1%; in the experiment on SNB-75 CNS, 95.2%; in the experiment on SNB-19 CNS it was 87.1%; in the experiment with U251 CNS it was 16.3%; with PC-3 prostate it was 37.9%; in the experiment with UACC-62 melanoma, 83%. Besides, the growth with LOX IMVI melanoma was -41% (active); in the experiment with SK-MEL-28 melanoma, 102%; in the experiment with SK-MEL-2 melanoma, 78.2%; in the experiment on SN12C renal it was 38.7%; in the experiment on UO-31 renal, 60.1%; in the experiment with TK-10 renal, 93.8%. Also, the growth with ACHN renal is 91.5%; in the experiment on CAKI-1 renal, 93.1%; with A498 renal it was 72.4%; with CCRF-CEM leukemia, 0.373% (active); in the experiment on MOLT-4 leukemia, 10.4%; in the experiment on SR leukemia it was 5.33% (active).
